Values without a mark were called inactive. Records with an inconclusive call do not appear. Activity calls are given as the source filed them. Unless noted, calls follow the shape of the full dose curve.

A short description of test [1]: Nuclear factor erythroid 2-related factor 2/antioxidant responsive element (Nrf2/ARE) small molecule agonists: qHTS cell viability counter screen in human keratinocytes (AID 1919968; active = well fitted curve in the direction sought with a large enough effect in the repeat runs; an effect the other way counts as inactive or inconclusive; also: nearly all actives have a fitted effect of over 55% in size). An outline of the steps: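 KeratinoSens cells (HaCaT keratinocytes stably carrying an ARE-luciferase reporter) were seeded at 1,500 cells/well and rested 5 h at 37 C/5% CO2. They were then exposed to compounds in DMSO for 23 h. Viability was read by CellTiter-Fluor fluorescence after 1 h.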

Test [2] can be described thus: Nuclear factor erythroid 2-related factor 2/antioxidant responsive element (Nrf2/ARE) small molecule agonists: luciferase reporter gene qHTS assay in human keratinocytes (AID 1919969). Also: nearly all actives have a fitted effect of over 35% in size. Also: potency is read from the fitted curve at half-maximal effect.
Test [3] deals with Gonadotropin-releasing hormone receptor (Homo sapiens) (UniProt P30968). Put plainly: Human gonadotropin-releasing hormone receptor (GnRHR) small molecule agonists, calcium flux assay in GnRHR-HEK293 cells (AID 1920063). Also: nearly all actives have a fitted effect of over 35% in size. An outline of the steps:
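HEK293 cells stably expressing human GnRHR were plated 18 h at 37 °C, loaded with calcium dye 1 h at 37 °C, then given compound in agonist mode; fluorescence (Ex/Em 480/540) read kinetically for 3 min at 1 s intervals.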

In test [4] the target is KiSS-1 receptor (Homo sapiens) (UniProt Q969F8). Put plainly: Human kisspeptin (KISS1R) small molecule agonists, calcium flux assay in KISS1R-HEK293 cells (AID 1920064; active = well fitted curve in the direction sought with a large enough effect in the repeat runs; an effect the other way counts as inactive or inconclusive). An outline of the steps:
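HEK293 cells stably expressing human KISS1R were plated 18 h at 37 °C, loaded with calcium dye for 1 h at 37 °C, then given compound by pin tool. Fluorescence (Ex/Em 480/540) was read kinetically for 3 min.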
In general terms: A change in cytosolic calcium serves as a functional read-out for many receptors and channels.

Test [5] in a line: G protein-coupled receptor (GPCR) small molecule agonists, calcium flux assay: HEK293 wild type cell line counter screen (AID 1920065). An outline of the steps:
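Cells were plated and cultured 18 h at 37 C/5% CO2, then loaded with calcium dye for 1 h at 37 C. Compounds in DMSO were pin-transferred in agonist mode, and fluorescence (Ex/Em 480/540) was read kinetically for 3 min at 1 s intervals.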

Test [6] can be described thus: p53 small molecule agonists, cell-based qHTS assay with human liver microsomes: qHTS cell viability counter screen (AID 1963579). Also: nearly all actives have a fitted effect of over 45% in size. An outline of the steps:
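Cells carrying the p53 response-element beta-lactamase reporter are treated for 16 h at 37 C with test compounds in the presence of human liver microsomes and NADPH (both 0.5 mg/mL final); ATP-based CellTiter-Glo luminescence then reports viability.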
(In qHTS, concentration-response curves come from the screen itself.)

The nature of test [7]: p53 small molecule agonists, cell-based qHTS assay with rat liver microsomes: qHTS cell viability counter screen (AID 1963580). Also: nearly all actives have a fitted effect of over 45% in size. An outline of the steps:
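Viability is assessed in parallel with the p53 reporter read: HCT-116 p53RE-bla cells receive compounds plus rat microsomes and NADPH (0.5 mg/mL final apiece), incubate 16 h at 37 C, and then CellTiter-Glo luminescence is recorded.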

Test [8] in a line: p53 small molecule agonists, cell-based qHTS assay: qHTS cell viability counter screen (AID 1963581). Also: nearly all actives have a fitted effect of over 45% in size. An outline of the steps:
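p53RE-bla HCT-116 cells were exposed to compounds for 16 h at 37 C; after the beta-lactamase FRET read in the same wells, CellTiter-Glo was added and luminescence (intracellular ATP) read after 30 min at room temperature.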

Test [9] is described as follows: p53 small molecule agonists, cell-based qHTS assay (AID 1963582; active = well fitted activation curve with a large enough effect in the signal ratio in the repeat runs, not every such curve was filed as active; the % refers to the signal ratio). An outline of the steps: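 p53RE-bla beta-lactamase reporter cells rested 5 h at 37 C/5% CO2, then received compounds in DMSO by pin transfer and were incubated 16 h at 37 C. LiveBLAzer B/G FRET substrate was loaded for 2 h at room temperature before fluorescence reading.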
In test [10] the target is 5-hydroxytryptamine receptor 2A (Homo sapiens) (UniProt P28223). Put plainly: 5-hydroxytryptamine receptor 2A (HTR2A) small molecule antagonists, cell-based qHTS assay (AID 1963586). Also: nearly all actives have a fitted effect of over 45% in size. An outline of the steps:
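Antagonist-mode intracellular calcium assay: DOI (4 nM) added after 5 min compound pre-incubation at room temperature to dye-loaded HTR2A-CHO cells. Fluorescence followed for 3 min, sampled every second.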

For test [11] the target is unchanged. The test is described as follows: 5-hydroxytryptamine receptor 2A (HTR2A) small molecule agonists, cell-based qHTS assay (AID 1963587). Also: nearly all actives have a fitted effect of over 30% in size. An outline of the steps:
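CHO cells stably expressing human HTR2A, plated 18 h, loaded with calcium dye 1 h at 37 C. Agonist mode: compounds added and intracellular calcium fluorescence recorded kinetically for 2 min at 1 sec intervals.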

Test [12] addresses Muscarinic acetylcholine receptor M1 (Homo sapiens) (UniProt P11229). The test is described as follows: Cholinergic receptor muscarinic 1 (CHRM1) small molecule antagonists, cell-based qHTS assay (AID 1963588). Also: nearly all actives have a fitted effect of over 40% in size. An outline of the steps:
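CHRM1-CHO calcium-flux assay, antagonist mode. Cells were seeded 18 h, dye-loaded 1 h at 37 C and given compound for 5 min at RT, then acetylcholine was added at 50nM. FDSS fluorescence was read 3 min; 15 concentrations, three runs.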

Test [13] has the same target. Put plainly: Cholinergic receptor muscarinic 1 (CHRM1) small molecule agonists, cell-based qHTS assay (AID 1963589). Also: nearly all actives have a fitted effect of over 35% in size. An outline of the steps: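 CHO cells stably expressing human CHRM1, seeded 18 h at 37 C/5% CO2, dye-loaded 1 h at 37 C, then given compound in agonist mode; intracellular calcium fluorescence read kinetically at 1 s intervals. Fifteen concentrations, three independent runs.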

Test [14] can be described thus: cAMP Responsive Elements (CRE) small molecule agonists, cell-based qHTS assay (AID 1963590). An outline of the steps:
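CRE-bla HEK 293T cells in DMEM with 10% dialyzed FBS, NEAA, pyruvate and 25 mM HEPES were plated 18 h at 37 C/5% CO2, then exposed to compounds in DMSO for 3 h before LiveBLAzer B/G FRET substrate addition.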

A short description of test [15]: cAMP Responsive Elements (CRE) small molecule antagonists, cell-based qHTS assay (AID 1963591; active = well fitted inhibition curve with a large enough effect in the signal ratio in the repeat runs, not every such curve was filed as active; the % refers to the signal ratio). An outline of the steps:
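CRE-bla HEK293T cells were plated 18 h at 37 °C/5% CO2, pinned with compound in DMSO, then stimulated with NKH477 at 0.25 uM final for 3 h. LiveBLAzer B/G FRET substrate was added and plates incubated 2 h at room temperature.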

For test [16], the target named is Beta-2 adrenergic receptor (Homo sapiens) (UniProt P07550). Put plainly: Adrenergic beta2 receptor (ADRB2) small molecule antagonists, cell-based qHTS assay (AID 1963592). Also: series mostly up to about 92 µM; nearly all actives have a fitted effect of over 50% in size. An outline of the steps: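 Cells (CHO, stable ADRB2 overexpression) incubated 18-20hr at 37C; compounds added from DMSO; agonist mix (1nM isoproterenol, 100uM IBMX, 25uM Ro-20-1724) added; 0.5hr RT; d2-cAMP and anti-cAMP-cryptate added; 1hr RT; 665/615 nm read.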
Chain of Beta-2 adrenergic receptor (Homo sapiens) (P07550 whole entry, looked up): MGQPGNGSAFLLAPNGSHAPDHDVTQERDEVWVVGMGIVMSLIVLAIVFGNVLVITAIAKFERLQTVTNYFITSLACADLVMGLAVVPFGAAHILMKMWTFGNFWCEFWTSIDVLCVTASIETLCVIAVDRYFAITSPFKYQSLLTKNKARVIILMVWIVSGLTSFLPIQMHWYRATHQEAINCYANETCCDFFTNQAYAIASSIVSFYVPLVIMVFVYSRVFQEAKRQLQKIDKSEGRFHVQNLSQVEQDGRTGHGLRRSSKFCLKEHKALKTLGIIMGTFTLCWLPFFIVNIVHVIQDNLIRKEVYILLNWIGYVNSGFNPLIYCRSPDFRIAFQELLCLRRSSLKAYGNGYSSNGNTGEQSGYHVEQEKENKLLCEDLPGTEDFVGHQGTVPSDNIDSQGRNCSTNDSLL

The target is the same in test [17]. Put plainly: Adrenergic beta2 receptor (ADRB2) small molecule agonists, cell-based qHTS assay (AID 1963593).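 Also: CHO cells stably overexpressing human ADRB2.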 An outline of the steps: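 CHO cells stably over-expressing ADRB2 were plated overnight at 37C, then dosed with compounds plus a stimulation mix containing 100uM IBMX and 25uM Ro-20-1724 for 0.5hr at room temperature. cAMP was measured by HTRF competition, 1hr.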

Test [18] has as its target D(2) dopamine receptor (Homo sapiens) (UniProt P14416). The test is described as follows: Dopamine D2 receptor (DRD2) small molecule antagonists, cell-based qHTS assay (AID 1963595; active = well fitted inhibition curve with a large enough effect in the signal ratio in the repeat runs, with a control signal flat; the % refers to the signal ratio). An outline of the steps:
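Antagonism was scored as restored cAMP in HEK293-DRD2 cells. These cells were stimulated with 200 nM NKH477 and 12 nM quinpirole for 30 min at room temperature, in the presence of 0.1 mM Ro20-1724.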

For test [19] the target is unchanged. The test is described as follows: Dopamine D2 receptor (DRD2) small molecule agonists, cell-based qHTS assay (AID 1963594). Also: nearly all actives have a fitted effect of over 35% in size. An outline of the steps: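 HEK293 cells stably expressing human DRD2, pre-treated with PDE inhibitor Ro20-1724 (0.1 mM final) and compound 10 min at room temperature, then stimulated with NKH477 (200nM […]) for 30 min. cAMP read by HTRF (665/620 nm).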

Chain of Gonadotropin-releasing hormone receptor (Homo sapiens) (P30968 whole entry, looked up): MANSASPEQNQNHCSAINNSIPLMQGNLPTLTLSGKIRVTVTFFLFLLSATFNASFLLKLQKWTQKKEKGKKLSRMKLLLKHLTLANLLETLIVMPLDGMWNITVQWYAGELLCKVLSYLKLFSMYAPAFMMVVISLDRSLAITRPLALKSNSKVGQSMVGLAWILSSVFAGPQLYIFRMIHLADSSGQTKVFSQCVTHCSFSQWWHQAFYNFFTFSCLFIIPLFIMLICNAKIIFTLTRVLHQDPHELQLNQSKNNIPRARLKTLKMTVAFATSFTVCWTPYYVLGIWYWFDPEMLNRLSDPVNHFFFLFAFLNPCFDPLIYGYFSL
Chain of D(2) dopamine receptor (Homo sapiens) (P14416 whole entry, looked up): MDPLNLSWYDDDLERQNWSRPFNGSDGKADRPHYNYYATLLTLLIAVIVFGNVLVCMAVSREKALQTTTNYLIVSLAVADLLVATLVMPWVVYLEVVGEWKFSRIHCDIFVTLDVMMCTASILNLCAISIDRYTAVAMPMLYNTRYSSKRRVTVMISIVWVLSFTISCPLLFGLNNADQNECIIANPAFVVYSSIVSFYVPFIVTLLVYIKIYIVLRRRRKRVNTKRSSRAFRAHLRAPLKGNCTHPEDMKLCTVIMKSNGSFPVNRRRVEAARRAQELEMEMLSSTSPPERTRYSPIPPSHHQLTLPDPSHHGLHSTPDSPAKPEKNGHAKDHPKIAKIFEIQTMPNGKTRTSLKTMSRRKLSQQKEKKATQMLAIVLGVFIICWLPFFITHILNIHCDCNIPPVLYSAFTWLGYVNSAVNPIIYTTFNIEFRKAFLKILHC
Chain of KiSS-1 receptor (Homo sapiens) (Q969F8 whole entry, looked up): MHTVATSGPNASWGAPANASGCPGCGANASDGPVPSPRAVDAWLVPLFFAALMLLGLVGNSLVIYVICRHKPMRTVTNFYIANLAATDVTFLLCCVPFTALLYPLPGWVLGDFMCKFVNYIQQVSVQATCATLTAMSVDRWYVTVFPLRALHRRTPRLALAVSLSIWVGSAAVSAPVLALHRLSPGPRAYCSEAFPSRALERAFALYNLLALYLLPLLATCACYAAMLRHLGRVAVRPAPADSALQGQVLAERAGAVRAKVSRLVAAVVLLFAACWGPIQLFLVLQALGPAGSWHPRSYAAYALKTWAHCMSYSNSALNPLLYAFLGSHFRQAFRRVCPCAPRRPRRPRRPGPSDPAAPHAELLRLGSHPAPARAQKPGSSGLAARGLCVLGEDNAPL
Chain of Muscarinic acetylcholine receptor M1 (Homo sapiens) (P11229 whole entry, looked up): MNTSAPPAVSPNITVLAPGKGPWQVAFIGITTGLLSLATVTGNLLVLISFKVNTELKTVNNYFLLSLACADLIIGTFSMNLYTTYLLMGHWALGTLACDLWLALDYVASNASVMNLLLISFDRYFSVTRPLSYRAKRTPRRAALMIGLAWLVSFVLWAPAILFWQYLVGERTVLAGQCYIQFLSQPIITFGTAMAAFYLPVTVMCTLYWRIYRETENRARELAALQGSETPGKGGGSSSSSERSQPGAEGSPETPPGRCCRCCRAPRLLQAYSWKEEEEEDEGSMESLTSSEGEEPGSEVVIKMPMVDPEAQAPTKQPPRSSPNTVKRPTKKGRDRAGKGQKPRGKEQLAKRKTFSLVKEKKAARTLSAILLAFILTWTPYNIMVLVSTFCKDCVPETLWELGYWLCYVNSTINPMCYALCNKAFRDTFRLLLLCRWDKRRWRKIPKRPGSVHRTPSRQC
Chain of 5-hydroxytryptamine receptor 2A (Homo sapiens) (P28223 whole entry, looked up): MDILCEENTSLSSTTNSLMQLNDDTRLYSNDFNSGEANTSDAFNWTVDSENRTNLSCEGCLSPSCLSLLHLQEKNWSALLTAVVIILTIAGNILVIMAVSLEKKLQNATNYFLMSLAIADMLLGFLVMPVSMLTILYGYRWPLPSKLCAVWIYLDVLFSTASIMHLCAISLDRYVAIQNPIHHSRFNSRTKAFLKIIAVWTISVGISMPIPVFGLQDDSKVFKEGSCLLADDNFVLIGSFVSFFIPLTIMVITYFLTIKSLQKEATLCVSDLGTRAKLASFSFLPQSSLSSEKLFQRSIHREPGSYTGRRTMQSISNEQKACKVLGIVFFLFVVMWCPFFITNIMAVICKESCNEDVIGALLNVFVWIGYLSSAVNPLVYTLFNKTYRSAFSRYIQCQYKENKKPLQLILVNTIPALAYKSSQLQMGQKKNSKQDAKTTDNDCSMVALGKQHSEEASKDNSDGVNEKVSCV

As to `Nc1ncnc2c1ncn2Cc1c(F)cccc1Cl`, the Potency entry in [1], in test [2], in test [3], in test [4], in [5] and in test [6] was “inactive” throughout. Besides, the Potency entry in test [7], in [8], in [9], in test [10], in test [11] and in test [12] was “inactive” each time. The Potency result in test [13], in [14], in [15], in [16], in [17] and in test [18] was “inactive” each time.
Take `CCC(C)(C)C`: the Potency entry in [1], in [2], in test [3], in [4], in [5] and in [6] was “inactive” in each case. Besides, the Potency entry in test [7], in [8], in [9], in [10], in test [11] and in test [12] was “inactive” throughout. The Potency entry in test [13], in [14], in [15], in test [16], in test [19] and in test [18] was “inactive” throughout.
Turning to `CN(C)c1cc(NC(=O)CNC(C)(C)C)c(O)c2c1C[C@H]1C[C@H]3[C@H](N(C)C)C(=O)C(C(N)=O)=C(O)[C@@]3(O)C(=O)C1=C2O`, the Potency result in [1], in test [2], in test [3], in [4], in test [5] and in [6] was “inactive” each time. Besides, the Potency entry in test [7], in test [8], in test [9], in test [10], in [12] and in test [13] was “inactive” in each case. Besides, the Potency result in test [14], in [16], in test [17] and in test [18] was “inactive” each time.
For the molecule `Cc1ccc(-c2ccccc2)cc1`, the Potency entry in test [1], in [2], in test [3], in test [4], in [5] and in test [6] was “inactive” in each case. Moreover, the Potency entry in test [7], in test [8], in [10], in [11], in test [12] and in test [14] was “inactive” each time. For the same molecule, the Potency result in test [15], in [16], in [17], in test [19] and in test [18] was “inactive” each time.
Regarding `c1ccc(CNc2ncnc3c2ncn3C2CCCCO2)cc1` (stereo not given), the Potency entry in test [1], in test [3], in test [4], in test [5], in [6] and in test [7] was “inactive” in each case. Further, the Potency result in test [8], in [9], in test [10], in [11], in [12] and in [13] was “inactive” in each case. The Potency entry in [14], in test [15], in test [16], in test [19] and in test [18] was “inactive” each time. Further, the Potency in [2] is 1.72 µM (active).
Turning to `CCCCCCCC(=O)OCCCCCC`, the Potency result in [1], in [2], in [3], in test [4], in [5] and in test [6] was “inactive” in each case. Further, the Potency result in test [7], in test [8], in test [9], in test [10], in test [11] and in [12] was “inactive” in each case. In addition, the Potency entry in [13], in test [14], in test [15], in test [16], in [17] and in [19] was “inactive” in each case.
In the case of `C=C(C)C(=O)OCCCCCCOC(=O)C(=C)C`, the Potency result in test [1], in test [2], in test [3], in [4], in test [5] and in test [6] was “inactive” each time. Moreover, the Potency result in test [7], in [8], in [10], in test [11], in test [12] and in test [13] was “inactive” throughout. For the same molecule, the Potency result in test [14], in test [15], in [16], in [17] and in [19] was “inactive” in each case.
As to `CCCCCc1cccc(=O)o1`, the Potency entry in [1], in test [2], in test [3], in [4], in [5] and in [6] was “inactive” throughout. For the same molecule, the Potency entry in test [7], in [8], in test [9], in test [10], in [11] and in test [12] was “inactive” in each case. Besides, the Potency entry in test [13], in test [14], in test [15], in test [16], in test [19] and in test [18] was “inactive” each time.

The values above are taken from PubChem BioAssay (Tox21).
